# Assay outcomes from PubChem.
# An excerpt weighted towards active compounds, which were near 21% of everything screened.
# Shiga inhibitor = A qHTS for Small Molecule Inhibitors of Shiga Toxin | Vero cells, Shiga toxin protein synthesis inhibition reporter | inhibition, % at 38.7 µM | actives 9.2% (n = 290,000) | AID 2315, 2010; in the data active = inhibition mostly above about 28%, no sharp cut-off; inactive = mostly below about 43%
# HCV inh = qHTS Assay for Inhibitors of Hepatitis C Virus (HCV); actives 3.4% (n = 340,000); Huh7.5.1 HCVcc-Cre infection, luciferase reporter, 44 h; Potency, µM (titrated, usually from 41.8 µM), hits mostly inhibitors; AID 651820, 2012
#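 Seed cells (1,000/well) for 4 h; treat with compound and infect with HCVcc-Cre, moi about 0.5. Incubate 44 h, then detect luciferase activity.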
# AMA1 RON2 block = qHTS for Inhibitors of AMA1-RON; Towards Development of Antimalarial Drug Lead: Primary Screen | actives 0.2% (n = 360,000) | Potency, µM (top dose mostly 58.2 µM), usual class: inhibitors | AlphaScreen AMA1-biotinylated RON2 peptide binding | AID 720542, 2013 | Plasmodium falciparum AMA1 (3D7) - RON2 peptide interaction; also: nearly all actives have a fitted effect of over 45% in size
#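 AMA1 (3D7) with his tag at 25 nM final met compounds first, then biotinylated RON2 peptide at 25 nM; detection used donor plus acceptor beads, 10 µg/mL apiece, read by AlphaScreen after 30 min at room temperature.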
# CHX counter = Cycloheximide Counterscreen for Small Molecule Inhibitors of Shiga Toxin; cell reporter, cycloheximide protein synthesis inhibition counterscreen; max response, %; actives 12% (n = 300,000); AID 2314, 2010; in the data active = max response mostly above about 13%, no sharp cut-off; inactive = mostly below about 14%; also: read at 38.3 µM for the half of the compounds with a filed dose
# Pf growth 48h = Primary qHTS for delayed death inhibitors of the malarial parasite plastid, 48 hour incubation | P. falciparum luciferase growth in erythrocytes, 48 h | Potency, µM (series often up to 28.7 µM), most hits filed as inhibitors | actives 5.9% (n = 310,000)
#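 A one-generation exposure of luciferase-tagged malaria parasites in RPMI 1640/Albumax erythrocyte culture, 37 C and 5% CO2. Inhibition is inferred from decreased luminescence after adding detection reagent.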
# Pf growth 96h = Primary qHTS for delayed death inhibitors of the malarial parasite plastid, 96 hour incubation. P. falciparum luciferase reporter growth, 96 h. Potency, µM (top dose mostly 28.7 µM), most hits filed as inhibitors. actives 6.9% (n = 320,000)
#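 Two parasite generations (96 h, 37 C, 5% CO2) of compound exposure in infected erythrocytes (0.05% parasitemia, 2% hematocrit). Luciferase-reporter P. falciparum; decreased luminescence indicates inhibited growth, aimed at apicoplast-acting delayed death.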
# A number is an active result; i = inactive; ? = inconclusive; nt = no result shown; [ ] = dose if it differs, or a comment. Unless noted, calls follow the shape of the dose curve; as a rule, active = well fitted curve in the direction sought with a large enough effect; inconclusive = small, poorly fitted or top-dose-only effect, or another doubt; inactive = no such curve, though single readings can be large; an effect the other way counts as inactive or inconclusive.
SMILES,Shiga inhibitor,HCV inh,AMA1 RON2 block,CHX counter,Pf growth 48h,Pf growth 96h
CCN(CC)S(=O)(=O)c1cc(C(=O)OCC(=O)Nc2ccc(-c3nc4ccc(C)cc4s3)cc2)ccc1F,92.4,i,i,63.1,i,i
COc1ccc([C@H]2CC(=O)C=C(c3cc(C=O)ccc3OC)C2)cc1,nt,i,i,nt,?,i
Cc1nc(NC(=O)c2cc3ccccc3o2)sc1C,i,i,i,37.3,i,?
CCN(Cc1nc2ccccc2c(=O)[nH]1)C(=O)c1ccc(C)c(NC(=O)c2ccco2)c1,nt,i,i,nt,i,13.1µM
COc1ccc(-c2csc(NC(=O)C3CC(=O)N(Cc4ccco4)C3)n2)cc1 (centres undefined),i,?,i,i,?,?
COc1ccc(C(=O)NCC(=O)OCC(=O)c2ccc3c(c2)NC(=O)CO3)cc1,i,i,i,i,i,i
Cc1csc(NC(=O)CCCc2cccs2)n1,48,i,i,46,i,i
O=C(CSc1cc(Cl)ccc1Cl)NC1CCCc2ccccc21 (centres undefined),i,?,i,i,i,?
Cn1cnc2c1c(=O)n(Cc1cccc(Cl)c1)c(=O)n2C,i,i,i,i,nt,i
CCC1CCCCN1C(=O)c1cc2c(=O)n3cccc(C)c3nc2s1 (centres undefined),i,i,i,i,?,?
COc1ccc(OCC(O)CN2C(=O)c3ccccc3C2=O)cc1 (centres undefined),i,i,i,i,nt,i
COc1cc(NC(=O)c2ccco2)c(OC)cc1NC(=O)CCC(=O)Nc1cccc(C)c1C,i,?,i,i,i,5.22µM
CN1CCN(C(=O)C2CC(=O)N(c3ccc(Cl)cc3)C2)CC1 (centres undefined),i,i,i,i,i,i
COc1ccc(N2C(=O)CC3(CCCC3)CC2=O)cc1,i,i,i,i,i,6.57µM
Cc1csc(Nc2ccc(C(=O)O)cc2)n1,11.4,i,i,i,i,i
O=C(c1ccc(NS(=O)(=O)c2cccc(C(F)(F)F)c2)cc1)N1CCCC1,i,i,i,i,i,10µM
CCCn1c(=O)n(C)c(=O)c2c(SCC(=O)Nc3cc(C)on3)nc(C(C)(C)C)nc21,nt,10µM,i,nt,10µM,?
Cc1ccc(C)c(C(O)c2ncc(-c3ccccc3F)[nH]2)c1 (centres undefined),nt,nt,i,nt,nt,nt
O=C1C2C(c3ccccc3)C=CC(c3ccccc3)C2C(=O)N1c1ccncc1 (centres undefined),i,i,i,i,i,i
Cc1ccc2nc(SCC(=O)NCc3cccs3)[nH]c2c1,i,i,i,11,i,i
Cc1cccc(NC(=O)CCS(=O)(=O)c2ccc3c(c2)oc(=O)n3C)c1,i,i,i,i,i,8.28µM
COc1ccc2c3n(nc2c1)CCN=C3c1ccc(Cl)cc1,nt,i,i,nt,i,i
O=C(Cc1csc(NC(=O)c2ccccc2)n1)NO,i,i,i,i,?,?
Cc1ccc(NC(=O)c2cccc3cccnc23)cc1,111,i,i,35,i,i
Clc1cccc(Cl)c1C1=NOC(c2nnc(-c3ccccc3)o2)C1 (centres undefined),108.1,?,i,50.1,i,i
SMILES,Shiga inhibitor,HCV inh,AMA1 RON2 block,CHX counter,Pf growth 48h,Pf growth 96h
COc1ccc(NCc2n[nH]c(=O)c3ccccc23)cc1,i,i,i,15,nt,i
CCCn1c(NC(=O)C2CCN(C(=O)c3ccccc3C)CC2)nc2ccccc21,nt,?,i,nt,12µM,?
Cc1ccc(CN2CCC(C(=O)c3ccc(F)cc3)CC2)cc1,nt,nt,i,nt,nt,nt
CCC(=O)Nc1ccc(C(=O)N/N=C/c2ccccc2[N+](=O)[O-])cc1,i,i,i,i,i,i
COCCN=c1scc(-c2cccs2)n1/N=C/c1ccc(O)c(O)c1O,54.6,?,i,32.4,9.28µM,4.15µM
O=C(NNS(=O)(=O)c1ccccc1)C(O)(c1ccccc1)c1ccccc1,i,i,i,i,i,i
Cc1noc(C)c1COC(=O)c1cccc(S(=O)(=O)N2CCCCCC2)c1,i,2.24µM,i,i,?,i
